Potency and max response data for 22 compounds are collected here from PubChem BioAssay (Tox21).

Assay [1] can be described thus: qHTS RealTime-Glo MT Cell Viability Assay in HepG2 cells - 8 hour (AID 1224873). Further: nearly all actives have a fitted effect of over 55% in size. Further: potency means the concentration at half of the fitted maximal effect. A digest of the protocol: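 Real-time viability: cells seeded at 600 per well together with NanoLuc and cell-permeant prosubstrate, compounds added after 5 h incubation. Luminescence tracked at 0, 8, 16, 24, 32 and 40 h of exposure.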
Assay [2] in a line: qHTS RealTime-Glo MT Cell Viability Assay in HEK293 cells - 40 hour (AID 1224874). Further: nearly all actives have a fitted effect of over 50% in size. Further: potency means the concentration at half of the fitted maximal effect. The note with it: RealTime-Glo luminescence; max response: stronger effect = lower value. The method in brief:
(§1)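 Viable HEK293 cells reduce a cell-permeant prosubstrate; the product diffuses out and is consumed by NanoLuc in the medium to give light. Compounds went in after a 5 h incubation and plates were read over the treatment course.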

Assay [3] is described as follows: A CellTox Green Cytotoxicity Assay to monitor cytotoxicity in HepG2 cells - 16 hour (AID 1224876). Further: nearly all actives have a fitted effect of over 45% in size. Further: potency means the concentration at half of the fitted maximal effect. A digest of the protocol:
(§2)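 Using 1536-well format, dye-containing HepG2 suspension was seeded, allowed 5 h at 37 C/5% CO2, dosed by pintool with compounds, positive and negative controls, and imaged for fluorescence across 40 h.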

Assay [4] can be described thus: qHTS RealTime-Glo MT Cell Viability Assay in HepG2 cells - 32 hour (AID 1224877). Further: nearly all actives have a fitted effect of over 55% in size. Further: potency means the concentration at half of the fitted maximal effect. A digest of the protocol:
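Tox21 10K library screened in qHTS format on HepG2 cells carrying RealTime-Glo reagents. Compounds were added after a 5 h preincubation, and the luminescent signal from continuous culture was measured repeatedly during 40 h treatment.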

Assay [5] in a line: A CellTox Green Cytotoxicity Assay to monitor cytotoxicity in HepG2 cells - 24 hour (AID 1224878). Further: nearly all actives have a fitted effect of over 45% in size. Further: potency means the concentration at half of the fitted maximal effect. The method in brief:
as §2

Assay [6] is described as follows: A CellTox Green Cytotoxicity Assay to monitor cytotoxicity in HepG2 cells - 40 hour (AID 1224879). Further: nearly all actives have a fitted effect of over 40% in size. Further: potency means the concentration at half of the fitted maximal effect. The method in brief:
as §2

Assay [7] can be described thus: qHTS RealTime-Glo MT Cell Viability Assay in HEK293 cells - 0 hour (AID 1224880). Further: top concentration of the series differs between compounds; nearly all actives have a fitted effect of over 45% in size. The method in brief: as §1
Assay [8] is described as follows: A CellTox Green Cytotoxicity Assay to monitor cytotoxicity in HEK293 cells - 32 hour (AID 1224881). Further: nearly all actives have a fitted effect of over 40% in size. Further: potency means the concentration at half of the fitted maximal effect. A digest of the protocol:
(§3)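 Fluorescence intensity, read at 0, 8, 16, 24, 32 and 40 h of compound treatment, reflected dye binding to DNA of dead HEK293 cells; compounds (23 nL, DMSO) were added 5 h after plating cells with reagent.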

Assay [9] can be described thus: A CellTox Green Cytotoxicity Assay to monitor cytotoxicity in HepG2 cells - 0 hour (AID 1224882). Further: nearly all actives have a fitted effect of over 35% in size. Further: potency means the concentration at half of the fitted maximal effect. A digest of the protocol: as §2
Assay [10] in a line: A CellTox Green Cytotoxicity Assay to monitor cytotoxicity in HEK293 cells - 24 hour (AID 1224875). Further: nearly all actives have a fitted effect of over 45% in size. Further: potency means the concentration at half of the fitted maximal effect. The method in brief:
as §3

Several values for one entry are separate records, joined by “and”; a condition that tells them apart may be missing. Equal values may be shown once. Records with an inconclusive call do not appear. The source holds several records for some structures; these can differ, active in one and inactive in another. Activity calls are given as the source filed them. The call rests on the fitted dose curve; in most records, active means well fitted curve in the direction sought with a large enough effect in the repeat runs; inconclusive means weak or mixed curves; inactive means no such curve, though single readings can be large; an effect the other way counts as inactive or inconclusive.
On the % scale 0 is the no-effect control and ±100 the full control effect.

`CCCCN(CCCC)C(=O)N(CCCC)CCCC`: the Potency result in assay [1], in assay [3], in assay [4], in assay [5], in assay [6] and in assay [7] was “inactive” in each case. Further, the Potency entry in [8] and in assay [9] was “inactive” in each case. The max response in assay [2] is -2.17% (inactive).

As to `CCCCCCCCCCCC[N+](C)(C)CCCCCCCCCCCC`, the Potency in assay [1] was 12.3 µM (active); in [2] it was 3.89 µM (active); in [10], 15.5 µM (active); in [4], 7.76 µM (active); in [6], 7.76 µM (active); in assay [8] it was 15.5 µM (active). Also, the Potency result in assay [7] and in assay [9] was “inactive” each time.

Consider `C[C@H](CCC(=O)O)[C@H]1CC[C@H]2[C@@H]3CC[C@@H]4C[C@H](O)CC[C@]4(C)[C@H]3CC[C@]12C`, for which the Potency entry in assay [1], in assay [10], in assay [4], in [7], in assay [8] and in assay [9] was “inactive” each time. For the same compound, the max response in assay [2] was -16.2% (inactive) and -15.3% (inactive).

On to `CN(C)[C@@H]1C(=O)C(C(N)=O)=C(O)[C@@]2(O)C(=O)C3=C(O)c4c(O)ccc(Cl)c4[C@@H](O)[C@H]3C[C@@H]12`, for which the Potency result in assay [1], in assay [3], in [4], in [5], in [6] and in assay [7] was “inactive” throughout. The Potency result in assay [8] and in assay [9] was “inactive” each time. In assay [2], the max response was -2.42% (inactive).

Consider `CCc1cc(Cc2cc(CC)c(N)c(CC)c2)cc(CC)c1N`, for which the Potency entry in assay [1], in assay [3], in assay [4], in [8] and in assay [9] was “inactive” in each case. In addition, the Potency in assay [2] is 27.5 µM (active).

As for `CCCCCCCCCCCCCC[P+](CCCC)(CCCC)CCCC` (tested in a mixture with another compound), the Potency in assay [1] was 19.6 µM (active); in [2], 0.349 µM (active); in assay [3], 19.6 µM (active); in [4], 19.6 µM (active); in assay [5] it was 15.6 µM (active); in assay [6] it was 13.9 µM (active). Moreover, the Potency in [8] was 15.6 µM (active). The Potency result in assay [7] and in assay [9] was “inactive” in each case.

Consider `Oc1ccc(N=Nc2ccccc2)cc1`, for which the Potency entry in assay [1], in assay [3], in assay [4], in assay [7] and in [9] was “inactive” throughout. Also, the Potency in assay [2] is 22.2 µM (active); in [8], 44.2 µM (active).

Consider `Cc1cc(C2CCCCC2)n(O)c(=O)c1`, for which the Potency result in [1], in assay [10], in [4], in assay [5], in assay [7] and in assay [8] was “inactive” each time. For the same compound, in [9], the Potency entry was “inactive”. The Potency in [2] is 1.69 µM (active).

For `O=C(Nc1cccc(Cl)c1)OCC#CCCl`, the Potency is 43.6 µM (active) in [1], 49 µM (active) in [2] and 43.6 µM (active) in assay [4]. The Potency entry in assay [10], in assay [7] and in assay [9] was “inactive” throughout.

As for `O=CC=C(c1ccccc1)c1ccccc1`, the Potency result in [1], in [3], in assay [4], in [5], in [6] and in [7] was “inactive” each time. In addition, the Potency result in assay [9] is “inactive”. For the same compound, the Potency in [2] is 17.5 µM (active).

Consider `CCCCN(CCCC)c1ccc(C(=O)c2ccccc2C(=O)O)c(O)c1`, for which the Potency entry in [1], in assay [3], in [4], in [7] and in assay [9] was “inactive” throughout. Moreover, the max response in assay [2] is -24.6% (inactive).

Turning to `O=c1[nH]sc2ccccc12`, the Potency in [1] was 34.7 µM (active); in assay [2], 30.9 µM (active); in assay [3] it was 34.7 µM (active); in [4], 21.9 µM (active); in [5], 38.9 µM (active); in assay [6], 21.9 µM (active). Besides, the Potency in [8] is 54.9 µM (active). The Potency result in [7] and in assay [9] was “inactive” in each case.

As to `CC[C@H]1O[C@]2(CC[C@@H]1C)C[C@@H]1C[C@@H](C/C=C(\C)C[C@@H](C)/C=C/C=C3\CO[C@@H]4[C@H](O)C(C)=C[C@@H](C(=O)O1)[C@]34O)O2`, the Potency was 48.5 µM (active) in [1]; 24.3 µM (active) in [2]; 48.5 µM (active) in assay [3]; 43.3 µM (active) in [4]; 27.3 µM (active) in assay [6]; 48.5 µM (active) in assay [8]. The Potency entry in [7] and in [9] was “inactive” in each case.

For the compound `CN(C)c1ccc(SC#N)cc1`, the Potency entry in assay [1], in assay [3], in assay [4], in [5], in [6] and in assay [7] was “inactive” each time. For the same compound, the Potency result in [8] and in assay [9] was “inactive” each time. Moreover, the max response in [2] was 0.13% (inactive).

In the case of `CCCCN1CCCC[C@H]1C(=O)Nc1c(C)cccc1C`, the Potency result in assay [1], in assay [3], in assay [4], in [5], in assay [6] and in [7] was “inactive” throughout. In addition, the Potency result in [8] and in assay [9] was “inactive” throughout. Moreover, in [2], the max response is -2.09% (inactive).

On to `Clc1ccccc1C(c1ccccc1)(c1ccccc1)n1ccnc1`, for which the Potency in assay [1] is 27.5 µM (active) and inactive; in assay [2], 19.5 µM (active) and 6.74 µM (active); in assay [3] it was 38.9 µM (active) and inactive; in assay [4], 24.5 µM (active) and inactive; in assay [5], 21.9 µM (active) and inactive; in assay [6] it was 21.9 µM (active) and inactive. In addition, the Potency in assay [8] is 43.6 µM (active) and inactive. Besides, the Potency entry in [7] and in assay [9] was “inactive” in each case.

As for `Nc1ccc2c3c(cccc13)-c1ccccc1-2`, the Potency entry in assay [1], in assay [4] and in assay [7] was “inactive” in each case. The Potency in assay [2] is 27.8 µM (active); in assay [5], 44.1 µM (active); in assay [6], 44.1 µM (active); in assay [8], 44.1 µM (active); in assay [9], 24.8 µM (active).

For `Cc1cc2c(cc1C(F)(F)F)N(C(=O)Nc1ccc(Oc3cccnc3C)nc1)CC2`, the Potency result in assay [1], in [3], in assay [7], in assay [8] and in assay [9] was “inactive” throughout. In assay [2], the Potency is 5.58 µM (active).

On to `CN1CCC(Nc2ncc3ncnc(Nc4ccc(F)c(Cl)c4)c3n2)CC1`, for which the Potency result in [1] and in assay [9] was “inactive” in each case. Also, the Potency in assay [2] is 10.7 µM (active); in assay [3], 21.3 µM (active); in assay [5], 23.9 µM (active); in assay [6], 26.8 µM (active).

As for `CCC(Cl)C(Cl)C(Cl)CC(Cl)C(Cl)C(C)Cl` (configuration not stated), the Potency entry in assay [1], in [3], in [4], in [5], in assay [6] and in assay [7] was “inactive” each time. Moreover, the Potency entry in assay [8] and in [9] was “inactive” in each case. Further, the max response in assay [2] was -19.8% (inactive).

Regarding `ON=C1CCCC1`, the Potency result in assay [1], in [10], in [4], in assay [6], in assay [7] and in assay [8] was “inactive” throughout. Besides, the Potency result in assay [9] is “inactive”. For the same compound, in [2], the Potency is 22.6 µM (active).

For the compound `CC(C)(C)C(=O)OCOC(=O)C1N2C(=O)CC2S(=O)(=O)C1(C)C` (configuration not stated), the Potency entry in assay [1], in [10], in assay [4], in [6], in assay [7] and in [8] was “inactive” in each case. In addition, the Potency entry in assay [9] was “inactive”. For the same compound, the max response in assay [2] is 5.75% (inactive).
